The supplement of paper PMC6992640
± gives the standard deviation of the averaged measurements.

Legend:
Test in all cases: cell viability (% of vehicle); higher = less cytotoxic
Conditions in all cases: 10 µM; 72 h
[1] = test system: HCI01 (cells of a triple-negative basal-like breast cancer xenograft)
[2] = test system: HCI03 (cells of an ER-positive luminal breast cancer xenograft)
[3] = test system: HCI09 (cells of a triple-negative luminal androgen receptor type breast cancer xenograft)
[4] = test system: HCI11 (cells of an ER-positive luminal breast cancer xenograft)
[5] = test system: HCI13 (cells of an ER-positive luminal breast cancer xenograft)
[6] = test system: HCI16 (cells of a triple-negative basal-like breast cancer xenograft)
[7] = test system: UCD52 (cells of a triple-negative basal-like breast cancer xenograft)
[8] = test system: WHIM2 (cells of a triple-negative basal-like breast cancer xenograft)
[9] = test system: WHIM30 (cells of a triple-negative basal-like breast cancer xenograft)
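Further: PDX cells carrying CMV promoter-driven luciferase, viability read as total photon flux per second by IVIS imaging following D-luciferin, vehicle control 0.1% DMSO.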

| SMILES | cell viability [1] | cell viability [2] | cell viability [3] | cell viability [4] | cell viability [5] | cell viability [6] | cell viability [7] | cell viability [8] | cell viability [9] |
| --- | --- | --- | --- | --- | --- | --- | --- | --- | --- |
| CC(=O)N(c1onc(C)c1C)S(=O)(=O)c1ccc(N)cc1 [Sulfisoxazole Acetyl] | 90.9 ± 1.4 | 116 | 90.9 ± 11 | 95.7 | 95.2 ± 3.5 | 104 | 92.77 ± 0.54 | 106 ± 3.9 | 103 ± 1.9 |
| CC1(C)SC2C(NC(=O)C(NC(=O)N3CCNC3=O)c3ccccc3)C(=O)N2C1C(=O)[O-].[Na+] (centres undefined) [Azlocillin sodium salt] | 97.6 ± 24 | 131 | 104 ± 17 | 104 | 76.5 ± 9.1 | 130 | 97.766 ± 0.039 | 106 ± 29 | 125 ± 12 |
| CC1(C)SC2C(NC(=O)C(NC(=O)N3CCN(S(C)(=O)=O)C3=O)c3ccccc3)C(=O)N2C1C(=O)O.[Na] (centres undefined) [Mezlocillin Sodium] | 143 ± 62 | 142 | 104 ± 10 | 102 | 89.7 ± 3.6 | 123 | 105 ± 1.2 | 107 ± 20 | 103 ± 9.4 |
| O=C1CCc2ccc(OCCCCN3CCN(c4cccc(Cl)c4Cl)CC3)cc2N1 [Aripiprazole] | 105 ± 16 | 127 | 73.6 ± 6.5 | 82 | 73.33 ± 0.076 | 127 | 73.9 ± 8.9 | 104 ± 6.5 | 122 ± 3.3 |
| CCCCc1nc(Cl)c(CO)n1Cc1ccc(-c2ccccc2-c2nnn[n-]2)cc1.[K+] [Losartan Potassium (DuP 753)] | 126 ± 8.5 | 124 | 106 ± 8.5 | 79 | 82.7 ± 0.98 | 82.3 | 97.9 ± 7.8 | 87 ± 17 | 118 ± 2.1 |
| COC1C(OC(N)=O)C(O)C(Oc2ccc3c(O)c(NC(=O)c4ccc([O-])c(CC=C(C)C)c4)c(=O)oc3c2C)OC1(C)C.[Na+] (centres undefined) [Novobiocin Sodium] | 126 ± 61 | 153 | 93.1 ± 5.1 | 75.6 | 140 ± 2.5 | 130 | 120 ± 16 | 130 ± 5.4 | 116 ± 15 |
| CCn1cc(C(=O)O)c(=O)c2cc(F)c(N3CCNCC3)nc21 [Enoxacin (Penetrex)] | 101 ± 5.7 | 144 | 102 ± 13 | 109 | 104 ± 12 | 91 | 79.6 ± 0.81 | 85.5 ± 12 | 98.8 ± 2.7 |
| Cc1c(F)cc(C(=O)NC2CC2)cc1-c1ccc(C(=O)NCC(C)(C)C)cn1 [Losmapimod] | 84 ± 16 | 91.4 | 84.4 ± 21 | 60 | 71 ± 2.2 | 81.6 | 58.1 ± 1.8 | 76.5 ± 16 | 101 ± 6.2 |
| Clc1ccc2nsnc2c1NC1=NCCN1 [Tizanidine] | 97.7 ± 3.7 | 94.6 | 149 ± 74 | 110 | 109 ± 26 | 110 | 101 ± 7.1 | 82.1 ± 22 | 91.9 ± 20 |
| Cc1nccn1CC1CCc2c(c3ccccc3n2C)C1=O.Cl.O.O (centres undefined) [Ondansetron hydrochloride dihydrate] | 101 ± 12 | 82.1 | 117 ± 49 | 107 | 143 ± 6 | 106 | 83.84 ± 0.49 | 88.3 ± 12 | 68.2 ± 14 |
| CC(C)C(N)C(=O)OCC(CO)OCn1cnc2c(=O)nc(N)[nH]c21.Cl (centres undefined) [Valganciclovir HCl] | 96.1 ± 5.7 | 104 | 90 ± 24 | 90.6 | 55.1 ± 2 | 111 | 120 ± 38 | 111 ± 28 | 138 ± 13 |
